PRMT1 inh: inhibitors of human PRMT1. Q99873. recombinant PRMT1, activity-based probe fluorescence polarization. inhibition, % at 2.79 µM. 370,000 tested, 1.3% active. AID 652257;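 active = inhibition above about 21% made by adding two undisclosed values, limit read from the data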
Target sequence (Q99873 whole entry, looked up): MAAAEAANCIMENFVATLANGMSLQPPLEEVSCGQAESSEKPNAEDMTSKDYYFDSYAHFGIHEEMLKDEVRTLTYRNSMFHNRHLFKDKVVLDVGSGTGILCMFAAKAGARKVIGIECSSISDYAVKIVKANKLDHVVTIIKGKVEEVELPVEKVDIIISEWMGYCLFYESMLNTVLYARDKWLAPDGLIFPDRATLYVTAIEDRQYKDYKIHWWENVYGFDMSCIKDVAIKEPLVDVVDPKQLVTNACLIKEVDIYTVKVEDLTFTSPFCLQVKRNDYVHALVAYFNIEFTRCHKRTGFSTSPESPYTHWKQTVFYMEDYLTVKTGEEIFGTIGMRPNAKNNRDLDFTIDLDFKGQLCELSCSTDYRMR
LEDGF integ inh: blocks HIV-1 LEDGF/p75-dependent DNA integration. inhibition, % at 3.7 µM. TR-FRET IN-LEDGF/p75 DNA integration, Eu/Cy5. 370,000 tested, 0.64% active. AID 743269;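 active = inhibition above the screen-wide mean plus 3 SD, cut at about 13% in these data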;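 also: signal is the Cy5 over europium emission ratio at 671 and 618 nm; 0% = plate median of compound wells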
MBD2 inh: MBD2-methylated oligo binding inhibition; Q9UBB5; TR-FRET, MBD2 binding to methylated oligonucleotide; inhibition, % at 4.4 µM; 370,000 tested, 0.31% active; AID 686964; in the data active = inhibition above about 13%
UHRF1 MBD2 ctr: human UHRF1 methylated DNA binding inhibitors; Q96T88; inhibition, % at 4.4 µM; AID 687016; UHRF1 binding to methylated oligo, TR-FRET; 370,000 tested, 0.75% active;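 also: UHRF1 SRA domain binding a hemimethylated CpG hairpin DNA probe; 0% = median of test compound wells and 100% = reference inhibitor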
UHRF1 DNA bind: counter-screen for MBD2 inhibitors: human UHRF1 methylated DNA binding inhibitors. shares compounds with MBD2 inh. UHRF1 binding to methylated oligonucleotide, TR-FRET. inhibition, % at 4.4 µM. 1,000 tested, 25% active. AID 720530;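 also: UHRF1 SRA domain binding a labeled hemimethylated CpG hairpin DNA; 0% = vehicle only and 100% = reference inhibitor with vehicle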
MBD2 confirm: MBD2-DBD methyl-DNA binding inhibition, TR-FRET confirmation | 1,000 tested, 26% active | TR-FRET MBD2-DBD binding to methylated oligonucleotide | inhibition, % at 4.4 µM | shares compounds with MBD2 inh; in the data active = inhibition above about 14%
An asterisk follows results filed as active. Most compounds without a hit are left out; they make up all but 2.5% or so of the library. Rule as the data show it, unless noted: active = inhibition above about 21%; inactive = the rest.

Results for CCc1ccc(NC(=O)C2CC(=O)N=C(N)S2)cc1 (configuration not stated) ?
PRMT1 inh: -0.1; LEDGF integ inh: 1.3; MBD2 inh: -5.2; UHRF1 MBD2 ctr: -2.4

What do the screens show for `CCOC(=O)C1CCN(c2c(C(=O)c3ccccc3)cnc3ccc(CC)cc23)CC1`?
PRMT1 inh: 1.2; LEDGF integ inh: 2.2; MBD2 inh: 6.5; UHRF1 MBD2 ctr: 0.8

How did CCn1cc(/C=C(\NC(=O)c2ccccc2OC)C(=O)NCCN2CCOCC2)c2ccccc21 do in these assays?
PRMT1 inh: 2.4; LEDGF integ inh: -4.1; MBD2 inh: 15.6*; UHRF1 MBD2 ctr: -1.3; UHRF1 DNA bind: 3.9; MBD2 confirm: 1.2

How did COCCNC(=O)c1cc2c(c(-c3cccc(C#Cc4ccc(OC)c(OC)c4)c3)n1)[C@H](CCO)N(S(=O)C(C)(C)C)C2 (some centres not stated) do in these assays?
PRMT1 inh: -0.6; LEDGF integ inh: -2.5; MBD2 inh: -5.0; UHRF1 MBD2 ctr: 4.6

How did CN(C)c1ccc(C=c2c3ccccc3n3c2cc(-c2ccccc2)[n+]3C)cc1 do in these assays?
PRMT1 inh: 0.4; LEDGF integ inh: 12.2; MBD2 inh: 22.1*; UHRF1 MBD2 ctr: 40.5*; UHRF1 DNA bind: 64.1*; MBD2 confirm: 56.2*

Results for CC(=O)c1ccccc1NC(=O)COC(=O)C1CCCN1S(=O)(=O)c1ccccc1F (configuration not stated) ?
PRMT1 inh: -6.6; LEDGF integ inh: 5.3; MBD2 inh: 15.4*; UHRF1 MBD2 ctr: 0.5; UHRF1 DNA bind: 8.2; MBD2 confirm: 2.6

What do the screens show for `O=C(/C=C/c1cccc(Cl)c1)NNC(=O)c1ccncc1`?
PRMT1 inh: 1.8; LEDGF integ inh: 0.0; MBD2 inh: 14.3*; UHRF1 MBD2 ctr: 1.0; UHRF1 DNA bind: 3.4; MBD2 confirm: 1.4

How did CC1(C)CC(=O)C2=C(C1)Nc1ccccc1S2 do in these assays?
PRMT1 inh: 14.6; LEDGF integ inh: 3.5; MBD2 inh: -1.0; UHRF1 MBD2 ctr: -2.4

How did Nc1c(C(=O)c2ccccc2)sc2nsc(SCCN3CCOCC3)c12 do in these assays?
PRMT1 inh: 5.7; LEDGF integ inh: -1.1; MBD2 inh: 1.8; UHRF1 MBD2 ctr: -2.5

What do the screens show for `CNS(=O)(=O)c1cccc(C(=O)OCC(=O)Nc2ccccc2F)c1`?
PRMT1 inh: 4.2; LEDGF integ inh: 0.1; MBD2 inh: 16.7*; UHRF1 MBD2 ctr: 25.7*; UHRF1 DNA bind: 4.1; MBD2 confirm: 1.8

How did Cc1cccc(N2CC(C(=O)Nc3cccc(S(=O)(=O)N4CCCCC4)c3)CC2=O)c1C (configuration not stated) do in these assays?
PRMT1 inh: -2.3; LEDGF integ inh: 0.0; MBD2 inh: 80.6*; UHRF1 MBD2 ctr: 4.0; UHRF1 DNA bind: 4.0; MBD2 confirm: 0.7

How did Cc1ccc(-c2c[n+](Cc3ccc(Cl)cc3)c3n2CCC3)cc1 do in these assays?
PRMT1 inh: 0.3; LEDGF integ inh: -2.6; MBD2 inh: -3.1; UHRF1 MBD2 ctr: -0.1

What do the screens show for `Cc1noc(C)c1Cn1nc(C(=O)O)c2ccccc2c1=O`?
PRMT1 inh: -1.9; LEDGF integ inh: 6.9; MBD2 inh: 31.8*; UHRF1 MBD2 ctr: 0.5; UHRF1 DNA bind: 2.7; MBD2 confirm: 1.2

How did CC(=O)Nc1ccc(S(=O)(=O)NC(CC(=O)O)c2ccc(OC(C)C)cc2)cc1 (configuration not stated) do in these assays?
PRMT1 inh: 3.9; LEDGF integ inh: -2.7; MBD2 inh: 16.6*; UHRF1 MBD2 ctr: 23.2*; UHRF1 DNA bind: 11.5; MBD2 confirm: 4.7

What do the screens show for `CN(C)c1ccc(C(=O)N/N=C/c2ccccn2)cc1`?
PRMT1 inh: -6.3; LEDGF integ inh: 0.2; MBD2 inh: -3.2; UHRF1 MBD2 ctr: -1.1

How did COc1cc(N(C)C)ccc1C=c1c2ccccc2n2c1cc(-c1ccccc1)[n+]2C do in these assays?
PRMT1 inh: 2.6; LEDGF integ inh: -0.8; MBD2 inh: 26.6*; UHRF1 MBD2 ctr: 43.2*; UHRF1 DNA bind: 62.1*; MBD2 confirm: 57.6*

What do the screens show for `Cc1cccc2sc(NC(=O)C3c4ccccc4Oc4ccccc43)nc12`?
PRMT1 inh: -0.3; LEDGF integ inh: -1.2; MBD2 inh: 2.4; UHRF1 MBD2 ctr: 1.4

What do the screens show for `CCOC(=O)N1CCN(C(=O)C[C@@H]2C[C@@]3(C(=O)OCC)CCCC=C3N(CCC3=CCCCC3)C2=O)CC1`?
PRMT1 inh: 4.8; LEDGF integ inh: 0.1; MBD2 inh: 20.3*; UHRF1 MBD2 ctr: 1.3; UHRF1 DNA bind: 6.6; MBD2 confirm: 5.0

What do the screens show for `CC1CN(Cc2c(O)ccc3c2oc(=O)c2ccccc23)CC(C)O1` (configuration not stated)?
PRMT1 inh: 10.9; LEDGF integ inh: 5.3; MBD2 inh: 15.8*; UHRF1 MBD2 ctr: 18.6; UHRF1 DNA bind: 3.2; MBD2 confirm: 10.9

Results for Cc1ccc(-c2csc(N(CCCN(C)C)C(=O)c3ccco3)n2)cc1 ?
PRMT1 inh: 2.1; LEDGF integ inh: 1.5; MBD2 inh: -1.4; UHRF1 MBD2 ctr: -4.3

Results for CCOC(=O)c1[nH]ncc1CN1CCCC(C(=O)c2cccc3ccccc23)C1 (configuration not stated) ?
PRMT1 inh: 1.6; LEDGF integ inh: -4.6; MBD2 inh: 14.3*; UHRF1 MBD2 ctr: 23.6*; UHRF1 DNA bind: 6.1; MBD2 confirm: 1.3

How did Cc1cc(C)c(O)c(-c2cc(C(=O)Nc3c(C)n(C)n(-c4ccccc4)c3=O)[nH]n2)c1 do in these assays?
PRMT1 inh: 9.0; LEDGF integ inh: 0.1; MBD2 inh: 7.0; UHRF1 MBD2 ctr: 6.1

Results for COc1ccc(CNC(=O)c2ccc(CS(=O)c3ccccc3)o2)cc1 (configuration not stated) ?
PRMT1 inh: 0.1; LEDGF integ inh: -0.4; MBD2 inh: 0.4; UHRF1 MBD2 ctr: 0.7

Results for CC(=O)Nc1sc2c(c1-c1nc3ccccc3s1)CN(C(C)C)C2 ?
PRMT1 inh: 11.7; LEDGF integ inh: 0.4; MBD2 inh: 14.1*; UHRF1 MBD2 ctr: -4.6; UHRF1 DNA bind: 11.1; MBD2 confirm: 28.5*

Results for CC(C)(Oc1ccc(F)cc1)C(=O)OCC(=O)c1ccc(S(C)(=O)=O)cc1 ?
PRMT1 inh: -0.2; LEDGF integ inh: 1.9; MBD2 inh: 35.8*; UHRF1 MBD2 ctr: -0.6; UHRF1 DNA bind: 5.6; MBD2 confirm: 2.5

What do the screens show for `CCCCn1c(N)c(N(CC(C)C)C(=O)CSCc2c(C)noc2C)c(=O)[nH]c1=O`?
PRMT1 inh: 6.6; LEDGF integ inh: 1.3; MBD2 inh: 3.6; UHRF1 MBD2 ctr: -0.4

What do the screens show for `COC1=C(Nc2ccccc2OC)C(=O)c2ccccc2C1=O`?
PRMT1 inh: 5.0; LEDGF integ inh: -3.5; MBD2 inh: 0.0; UHRF1 MBD2 ctr: -7.2
